Measured values published in PubChem BioAssay (NCI).
Compounds without any hit were thinned out: in the full panel of roughly 83,000, 20% have a hit.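 Cells were grown in 96-well plates and exposed to the test compound at a single concentration for 48 hours; results are reported as percent growth, with values below 10 considered active.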 A number with no mark means an inactive call. Activity calls are given as the source filed them.

What was measured:
Assay in all cases: NCI-60 one-dose screen, 48 h (100 = growth as untreated, 0 = no growth, -100 = all killed)
Settings in all cases: 10 µM
HT29 colon = system: HT29 colon
SNB-75 CNS = system: SNB-75 CNS
SNB-19 CNS = system: SNB-19 CNS
U251 CNS = system: U251 CNS
PC-3 prostate = system: PC-3 prostate
SK-MEL-5 melanoma = system: SK-MEL-5 melanoma
UACC-62 melanoma = system: UACC-62 melanoma
SK-MEL-28 melanoma = system: SK-MEL-28 melanoma
LOX IMVI melanoma = system: LOX IMVI melanoma

Cc1ccc2nc3c(nc2c1)c1cc(I)ccc1n3CCN(C)C
growth (HT29 colon): 14.4% | growth (SNB-75 CNS): 30.6% | growth (SNB-19 CNS): 24.9% | growth (U251 CNS): 24.2% | growth (PC-3 prostate): 26% | growth (SK-MEL-5 melanoma): 48.1% | growth (UACC-62 melanoma): 59.1% | growth (SK-MEL-28 melanoma): 11.9%

Cc1cc2c(c(O)c1Br)-c1ncoc1C(=O)[C@]1(C)CC[C@H](C(C)C)[C@H]21
growth (HT29 colon): 5.42% (active) | growth (SNB-75 CNS): 59.6% | growth (SNB-19 CNS): 45% | growth (U251 CNS): 26.7% | growth (PC-3 prostate): 9.6% (active) | growth (SK-MEL-5 melanoma): -29.9% (active) | growth (UACC-62 melanoma): 33.1% | growth (LOX IMVI melanoma): 35.6% | growth (SK-MEL-28 melanoma): 46.6%

COc1ccc(-c2cc(C(=O)N=Nc3c(O)[nH]c4ccc(F)cc34)c3ccccc3n2)cc1
growth (HT29 colon): 61.9% | growth (SNB-75 CNS): 84.6% | growth (SNB-19 CNS): 44.1% | growth (U251 CNS): 7.34% (active) | growth (PC-3 prostate): 76.6% | growth (SK-MEL-5 melanoma): 72.4% | growth (UACC-62 melanoma): 81.4% | growth (SK-MEL-28 melanoma): 81.1%

O=C(CSc1nnc(-c2ccc3nc(-c4ccc(Cl)cc4)[nH]c3c2)o1)Nc1ccc(Br)cc1
growth (HT29 colon): -15.8% (active) | growth (SNB-75 CNS): 5.11% (active) | growth (SNB-19 CNS): -26.6% (active) | growth (U251 CNS): -63.9% (active) | growth (PC-3 prostate): 5.11% (active) | growth (SK-MEL-5 melanoma): -36.9% (active) | growth (UACC-62 melanoma): -90.8% (active) | growth (SK-MEL-28 melanoma): -94.4% (active)
